This assay deals with Alpha-bungarotoxin (Bungarus multicinctus) (UniProt P60615). The assay can be described thus: compounds binding labelled alpha-BTX control protein – biochemical, small-molecule microarray, Alexa647 label, 635/667 nm fluorescence, artefact control for SMM control protein annotation, profiling panel (AID 1117). As to conditions: alpha-BTX-A647 binding fluorescence, higher = more signal.
Alpha-bungarotoxin (Bungarus multicinctus), sequence (P60615 whole entry, looked up): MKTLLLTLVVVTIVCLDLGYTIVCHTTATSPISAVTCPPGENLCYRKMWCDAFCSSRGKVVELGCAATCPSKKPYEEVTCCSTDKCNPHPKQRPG
Take `COc1ccc([Si](C)(C)[C@@H]2[C@@H](CC(=O)N3CCC[C@H]3CO)O[C@]3(C(=O)N(C)c4c(Br)cc(C)cc43)[C@H]2C)cc1`: the composite z-score was 0.338. `CN(C)CCCCCCNC(=O)[C@H]1C[C@H]2C(=O)N[C@@H](CCCCN)C(=O)N2[C@H]1c1ccc(O)cc1` showed a composite z-score of 2.42. The value for `COCC(=C=CC[C@H](O)c1ccc(OCCO)cc1)C[C@H](O)c1cc(Cl)cc(Cl)c1O` was 0.155; that for `COc1cc(C(O)C2C=CC3C(=O)N(c4ccccc4)C(=O)C3N2Nc2ccc(C#N)cc2)cc(OC)c1OC` (stereo not given) was 2.79. The value for `N#Cc1ccc(NN2C(C(O)c3ccc([N+](=O)[O-])cc3)C=CC3C(=O)N(c4ccccc4)C(=O)C32)cc1` (stereo not given) was 0.752; that for `CC(=O)NCCCC[C@@H]1NC(=O)[C@@H]2C[C@H](C(=O)NCCCCCCNC(=O)CS)[C@H](c3ccc(O)cc3)N2C1=O` was 1.36; that for `CCOC(=O)C[C@H]1[C@H](OC(=O)Cc2ccc3c(c2)OCO3)[C@@H](NC(=O)c2ccc(-c3ccccc3)cc2)c2cc(OCCCO)ccc2N1C(=O)c1ccccc1` was 0.815. `O=C1O[C@@H](c2ccccc2)[C@@H](c2ccccc2)N2[C@@H](c3ccccc3OCCO)[C@]3(C(=O)Nc4ccc(C#CC5(O)CCCCCC5)cc43)[C@@H](C(=O)Nc3nc4ccccc4s3)[C@H]12` yielded a composite z-score of 0.744. As for `Cc1ccccc1C(O)C1C=CC2C(=O)N(C)C(=O)C2N1N1CCCCC1` (stereo not given), the composite z-score worked out at 1.04.

The molecule `COCCOC(=O)N1C(=O)[C@@]2(c3ccccc31)[C@H](C(=O)Nc1nc3ccccc3s1)[C@H]1C(=O)O[C@H](c3ccccc3)[C@H](c3ccccc3)N1[C@@H]2c1ccc(OCCO)cc1` returned a composite z-score of 1.6. On to `CC(C)C[C@@H]1NC(=O)[C@H]2C[C@@H](C(=O)NCCCCCNC(=O)CS)[C@@H](c3cccc(OCCO)c3)N2C1=O`, for which the composite z-score was found to be 0.812. Regarding `COc1ccc(C#Cc2ccc3c(c2)[C@]2(C(=O)N3)[C@H](c3ccc(O)cc3)N3[C@H](c4ccccc4)[C@H](c4ccccc4)OC(=O)[C@H]3[C@@H]2C(=O)NC[C@H](O)c2ccccc2)cc1`, the composite z-score stood at 1.26. With `O=C1OCC=C[C@H]2OC34C=CCN(c5ccc(Cl)cc5)C(=O)[C@H]3N(CCCCCCO)C(=O)[C@@H]4[C@@H]12` (stereo not given in full), the composite z-score was -1.34. Then `C=CCOC(=O)[C@H]1[C@@H]2C(=O)O[C@@H](c3ccccc3)[C@@H](c3ccccc3)N2[C@@H](c2ccc(OCCOC(=O)[C@@H]3C[C@@H]4C(=O)N5CCC[C@H]5C(=O)N4[C@@H]3c3ccc(O)cc3)cc2)[C@]12C(=O)Nc1ccccc12`, with 1.18.

Regarding `CCCC[C@H]1OB(O)C[C@H]2C1=C(C)C[C@H]1C(=O)N(Cc3ccccc3)C(=O)[C@H]12`, the composite z-score was -0.277. Then `CCCC[C@@H]1C[C@H]1[C@@H](NC(=O)c1ccc(-c2ccccc2)cc1)c1ccc(-c2ccccc2)cc1`, with 0.364; and `COCC(=C=CC[C@@H](O)c1ccc(CO)o1)CCO`, with -0.0933.

`Cc1ccc(S[C@]2(C(=O)NCc3ccccc3)CC(=O)N(Cc3ccccc3Cl)[C@@H]2c2ccc(CO)cc2I)cc1` had a composite z-score of 1.7.

Regarding `CC=CC(O)C1C=CC2C(=O)N(c3ccccc3)C(=O)C2N1Nc1ccc(C(C)C)cc1` (stereo not given), the composite z-score was 1.78. Consider `COCCOC(=O)N1C(=O)[C@@]2(c3ccccc31)[C@H](C(=O)NC[C@H](O)c1ccccc1)[C@H]1C(=O)O[C@H](c3ccccc3)[C@H](c3ccccc3)N1[C@@H]2c1ccc(OCCO)cc1`, for which the composite z-score stood at 0.247. The value for `[N-]=[N+]=NCc1ccccc1C[C@@]1(C(=O)NCC(O)CO)N=C(c2ccc(OCCCO)cc2)O[C@@H]1c1ccccc1CN=[N+]=[N-]` (stereo not given in full) was 1.5.

`COc1ccc(C#Cc2ccc3c(c2)[C@]2(C(=O)N3)[C@H](C(=O)NC[C@H](O)c3ccccc3)[C@H]3C(=O)O[C@H](c4ccccc4)[C@H](c4ccccc4)N3[C@@H]2c2ccccc2OCCO)cc1` registered a composite z-score of 1.22. Then `COC(=O)[C@@]1(Cc2ccccc2)[C@H]2c3cc(C(=O)N(C)C)n(Cc4cc(C)n(C)n4)c3C[C@H]2CN1C(=O)c1ccccc1`, with 0.285; and `C#CCN(C(/C=C/c1ccccc1)CO)C(C(=O)O)c1ccccc1` (stereo not given), with 0.127. The value for `COc1ccc([Si](C)(C)[C@@H]2[C@@H](CCn3cc([C@H](O)c4ccccc4)nn3)O[C@]3(C(=O)N(Cc4cccc(N5CCOC5=O)c4)c4ccccc43)[C@H]2C)cc1` was -0.85. Molecule `Cc1ccc(S[C@]2(C(=O)O)CC(=O)N(C3Cc4ccccc4C3)[C@@H]2c2ccc(CO)cc2I)cc1` gave a composite z-score of 0.835.

The molecule `CCOC(=O)C[C@H]1[C@H](OC(=O)c2ccc(-c3ccccc3)cc2)[C@@H](NC(=O)Cc2ccc(OC)cc2)c2cc(OCCCO)ccc2N1C(=O)c1ccc2ccccc2n1` came in with a composite z-score of 0.0263. Then `COc1ccc([Si](C)(C)[C@@H]2[C@@H](CC(=O)N(CCO)Cc3ccccc3)O[C@]3(C(=O)N(C)c4ccccc43)[C@H]2C)cc1`, with 0.805; and `O=c1cccc(C=Cc2ccccc2)o1`, with -0.374; and `O=C1OCC=C[C@H]2OC34C=CCN(c5ccc6ccccc6c5)C(=O)[C@H]3N(CCCO)C(=O)[C@@H]4[C@@H]12` (stereo not given in full), with -0.871.

`COCCOC(=O)N1C(=O)[C@@]2(c3cc(C#CC4=CCCCC4)ccc31)[C@H](C(=O)N1CCc3cc(OC)c(OC)cc3C1)[C@H]1C(=O)O[C@H](c3ccccc3)[C@H](c3ccccc3)N1[C@@H]2c1ccccc1OCCO` yielded a composite z-score of 0.917.

On to `COCCOC(=O)N1C(=O)[C@@]2(c3cc(C#CCC(C(=O)OC)C(=O)OC)ccc31)[C@H](c1ccccc1OCCO)N1[C@H](c3ccccc3)[C@H](c3ccccc3)OC(=O)[C@H]1[C@@H]2C(N)=O`, for which the composite z-score is 2.37. Then `CC(C)OC(=O)CC(=O)CC(O)c1ccc(C#N)cc1` (stereo not given), with 1.75. Molecule `COC(=O)[C@@]1(Cc2ccc(OC)cc2)[C@H]2c3cc(C(=O)N(C)C)n(Cc4c(OC)[nH]cc(C)c4=O)c3C[C@H]2CN1C(=O)c1ccccc1` showed a composite z-score of -0.0941.

`O=C1C[C@@](C(=O)NC2CC2)(c2ccc([N+](=O)[O-])cc2)[C@@H](c2ccc(CO)cc2)N1CC12CC3CC(CC(C3)C1)C2`: the composite z-score is 0.601.

The values above are taken from PubChem BioAssay.
